# In all, about 69,000 compounds went through this assay and about 950 (1.4%) showed an effect of 50% or more. For the sample, strong results were picked, then their nearest neighbours and some compounds at random.
# Tested on: Mycobacterium tuberculosis
# Experiment: Cornell M. t heat shock assay; note: in the data most compounds retested in dose-response had high values
# Format: functional, organism-based
# Set-up: dose or concentration left out as unconfirmed
row,SMILES,Percent Effect [%]
1,O=C(O)C(F)(F)F.O=C1COC2(CCN(C(=O)c3ccco3)CC2)CN1Cc1ccccn1,-21.74
2,Cc1nc(C(Cc2ccsc2)NC(=O)CCN2CCOCC2)sc1C (stereo not given),3.097
3,Cc1nn(C)cc1CN(Cc1ccccn1)Cc1ccccc1Cl,53.11
4,c1cnc(N2CCCC(c3cncc(-n4ccnc4)n3)C2)nc1 (stereo not given),-40.48
5,COCCN1CCCC2(CCC(=O)N2Cc2cccnc2)C1.O=C(O)C(F)(F)F (stereo not given),-18.4
6,CC(C1CCN(Cc2cccc(OC(F)F)c2)CC1)N1CCOCC1 (stereo not given),1.128
7,CCc1ccsc1C(=O)N1CCN(CC(O)CC)CC1 (stereo not given),21.24
8,CC(C)CCN1C[C@H]2C[C@H](C(=O)NCC(C)C)[C@@H](C1)O2.O=C(O)C(F)(F)F,22.63
9,Cc1ncsc1CN1C[C@@H]2COC[C@]2(CNC(=O)c2ccccc2)C1.O=C(O)C(F)(F)F,-24.18
10,CC(C)NC(=O)[C@H]1C[C@H]2OCC[C@H]2N(Cc2ccc3ccccc3n2)C1.O=C(O)C(F)(F)F.O=C(O)C(F)(F)F,-9.211
11,O=C(Cc1cnc(-c2c(Cl)cccc2Cl)s1)N1CCOCC1,-11.24
12,Cc1noc(C)c1CN1CC[C@H]2OCC[C@@]2(C(=O)N(C)C)C1.O=C(O)C(F)(F)F,-9.212
13,Cc1cc2nc(C(C)C)cc(NCCc3cccn3C)n2n1,51.31
14,CCN(CC)S(=O)(=O)N1CCc2nc(C3CCNCC3)ncc2C1.Cl,-7.475
15,CN1CCCCC1c1ncc2c(n1)CCN(Cc1ccc(Cl)c(F)c1)C2 (stereo not given),103.7
16,O=C(O)C(F)(F)F.O=C(c1ccncc1F)N1CCc2onc(COc3cccnc3)c2C1,2.972
17,CCN(CC)C(=O)CN(C)C(=O)c1ccc(-c2ccsc2)nc1C,-2.005
18,Cc1cc(C2CCC2)nc(N2CCC3(CCNC(=O)CC3)CC2)n1,9.358
19,Cc1nnc(N2CCCC3(CN(Cc4nccs4)CCO3)C2)o1.O=C(O)C(F)(F)F.O=C(O)C(F)(F)F (stereo not given),-34.51
20,CCC(C)NS(=O)(=O)Cc1cccc(NC(=O)C2=CCCC2)c1 (stereo not given),26.24
21,Cc1cc(N2CCCC2Cn2nc(C)cc2C)n2ncnc2n1 (stereo not given),11.78
22,Fc1ccc(CN2CCC(F)(F)C3(CCN(c4cnccn4)C3)C2)cc1.O=C(O)C(F)(F)F.O=C(O)C(F)(F)F (stereo not given),3.728
23,CCCc1cc(NCCn2cccn2)n2ncnc2n1,8.061

row,SMILES,Percent Effect [%]
1,COc1ccccc1CN1CC(O)CN(C(=O)OCC(C)C)CC1=O (stereo not given),1.526
2,CN1CCC/C1=N\S(=O)(=O)c1ccc(NC(=O)c2ccc(Cl)cc2)cc1,-4.489
3,COc1cc(C)cc(C(C(=O)O)N(C)Cc2ccon2)c1OC (stereo not given),14.77
4,Cc1cnccc1-c1cnn(CCNC(=O)c2ccncc2)c1C1CC1.Cl,-0.5476
5,O=C(O)C(F)(F)F.O=C(c1cccnc1)N1CCC2(CCN(C(=O)c3ccco3)CC2)C1,23.94
6,Cc1ccccc1C(=O)N1CCC2(CCCN2CCN(C)C)CC1.O=C(O)C(F)(F)F.O=C(O)C(F)(F)F,12.9
7,CC(=O)N1CCC(c2nccnc2Nc2cnccn2)CC1,19.92
8,Cn1ncc2c(NCCC34CCCN3CCC4)nc(C3CCCC3)nc21,90.62
9,O=C(O)C(F)(F)F.O=C(c1ccno1)N1CCO[C@@H]2CC(COCc3ccccn3)C[C@H]21 (stereo not given in full),1.135
10,CCN1CCC2(CC1)OCCN2C(=O)c1cc(Cl)c(OC)c(Cl)c1.Cl,13.79
11,CC(C)N1CCc2c(C(=O)N3CCOCC3)nn(C)c2C1.O=C(O)C(F)(F)F,1.567
12,c1cc(C2CCCN2CC2CC2)n[nH]1 (stereo not given),1.213
13,COc1cccc(CN2CCC3(CC2)CCN(C(=O)[C@@H]2CCCO2)C3)c1.O=C(O)C(F)(F)F,-4.383
14,CCCOC1CCCN(Cc2nc(-c3ccc(F)cc3F)oc2C)C1 (stereo not given),-26.76
15,CN(C)C(=O)C1(C)CN(Cc2cn(C)c3ccc(F)cc23)CCO1 (stereo not given),64.53
16,COCC(O)CN1CC(C)(C)CN(C(=O)CCc2ccccc2)CC1=O (stereo not given),27.88
17,O=C(O)C(F)(F)F.O=C1COC2(CCN(c3ccccn3)CC2)CN1,64.38
18,c1ccc2c(c1)CCN(c1nc(-c3ccncc3)nc3c1CCNC3)C2,105.2
19,COc1cccc(Nc2nc(C3CCNCC3)c3ccccn23)c1.Cl,10.85
20,Cc1cccc(CN2C(=O)C[C@H]3[C@@H]2CCN3Cc2ccco2)n1.O=C(O)C(F)(F)F.O=C(O)C(F)(F)F,-4.137
21,COCCNC(=O)Cn1c(-c2cccc(Cl)c2)nc(C)c(CCO)c1=O,68.55
22,Cc1nc(-c2cc(Cl)c3c(c2)CC(CN)O3)c[nH]1 (stereo not given),42.51
23,O=C([C@H]1CCCO1)N1CCc2ncnc(NC3CC3)c2CC1,65.17

row,SMILES,Percent Effect [%]
1,COc1ccc2[nH]cc(C(=O)N3CC[C@H](CO)[C@@H](O)C3)c(=O)c2c1,-0.5763
2,CC1CCN(C(=O)[C@H]2CC[C@@H]3[C@@H](CCN3Cc3nccs3)O2)CC1.O=C(O)C(F)(F)F,-10.06
3,O=C(CCN1CCN(c2ccc3nncn3n2)CC1)N1CCCCC1,-7.972
4,CC(C)NC(=O)N1C[C@H](OCc2cccnc2)[C@H]2COC[C@H]21.O=C(O)C(F)(F)F,2.427
5,CN1C(=O)CCN(C(=O)C2CCCCC2)c2ccccc21,-13.68
6,Cc1cc(C(=O)NC2CCN(CC(N)=O)CC2)nn1C(C)(C)C,61.29
7,O=C(Cc1c[nH]c2ccccc12)N1CCN(C(=O)c2ccoc2)CC1,3.224
8,CNS(=O)(=O)CC(=O)N1CC2(CCCC2)c2c(F)cccc21,13.66
9,O=C(O)C(F)(F)F.O=C(O)C(F)(F)F.O=C(O)C(F)(F)F.c1cc(CN2CCN3C[C@H](Oc4cncnc4)C[C@H]3C2)ccn1,11.96
10,O=c1cc(CN2CC[C@H]3CC[C@@H](C2)N3)c2cccc3c2n1CCC3,-15.55
11,CCc1cnc(N)nc1N[C@@H](C)c1ncccc1C,-10.37
12,CCOCC1CN(Cc2ccccn2)Cc2nn(CC3CC3)cc21.O=C(O)C(F)(F)F.O=C(O)C(F)(F)F (stereo not given),-24.37
13,Cc1cnc(Nc2cccc(C3CCCN3Cc3cn(C)nc3C)n2)s1 (stereo not given),104.4
14,CN(C)S(=O)(=O)c1ccc(-c2nc(C#N)c(NC3CCCCC3)o2)o1,5.856
15,Cc1cccc(CN2CCC3(CCN(c4ncccn4)C3)C2=O)c1 (stereo not given),-17.59
16,COc1ccc(CN(C)CC(O)COCc2ccccc2Cl)c(OC)c1.O=C(O)C(=O)O (stereo not given),10.76
17,CCN(CC)C(=O)Cn1ccc2cc(NC(=O)C3CC3)ccc21,25.7
18,O=C(O)C(F)(F)F.O=C(O)C(F)(F)F.O=C(O)C(F)(F)F.c1cc(CN2C[C@@H]3OCCN(CC4CCCO4)[C@@H]3C2)ccn1 (stereo not given in full),-18.75
19,COc1ccc(C)c(NC(=O)NCc2cccc(N(C)C)n2)c1,29.74
20,Cc1cc(C[C@@H]2CCC[C@H]2NCc2cc(F)ccc2F)on1.O=C(O)CC(O)(CC(=O)O)C(=O)O,-16.01
21,CC(C)Cc1ncc2c(n1)CN(c1nccc(NC(C)C)n1)C2,83.11
22,Cc1ccc(C(=O)N2CCc3c(CN4CCCC4)nn(C)c3C2)cc1C.O=C(O)C(F)(F)F,-28.38
23,COc1cccc(Nc2nc(-c3ccncc3)nc3c2CNCC3)c1.Cl,9.794

row,SMILES,Percent Effect [%]
1,CCSCCNc1nc(-c2ccccn2)nc2c1c(C)nn2C,102
2,CCn1ncc(CN2CCc3c(nc(-c4cccnc4)[nH]c3=O)C2)c1C,-178.1
3,O=C(O)C(F)(F)F.O=C(c1ccc(F)cc1)N1C[C@@H]2CCN(c3cccnc3)C[C@@H]2C1,-7.242
4,CCN1CCC2(CC1)CC(NC(=O)c1csnn1)c1ccccc1O2.O=C(O)C(F)(F)F (stereo not given),54.1
5,CN(Cc1cccnc1)c1nc(-c2ccccn2)nc2c1CCNCC2,7.828
6,O=C(NC1CC1)[C@H]1C[C@H]2OCC[C@H]2N(Cc2cccnc2)C1.O=C(O)C(F)(F)F.O=C(O)C(F)(F)F,0.4638
7,COc1ccc2nnc(C(=O)NCC3CCCC3)nc2c1,44.72
8,CCOC(=O)N1CC2(CCNCC2)c2cc(Cl)ccc21.Cl,-1.259
9,Cc1cnn(CC2CCCN2CC(=O)NC2CCOCC2)c1 (stereo not given),-0.7823
10,CC(=O)N1CC2(CCNCC2)c2cc(Cl)ccc21.Cl,3.682
11,COc1ccccc1CN1CCCCC1c1n[nH]cc1-c1cc(C)no1.Cl (stereo not given),14.98
12,Cc1cc(NCCN)nc(-c2ccccc2O)n1,74.35
13,Cc1cncc(C(=O)N2C[C@@H]3CN(S(C)(=O)=O)CCO[C@@H]3C2)c1.O=C(O)C(F)(F)F,15.78
14,CC(C)N(C)Cc1nnc2n1CCCN(c1ncccn1)C2.O=C(O)C(F)(F)F,11.35
15,Cc1nn(C)c2c(=O)n(CC(=O)NCc3ccccc3Cl)ccc12,-7.047
16,CC(C)c1nc(N2CCC(N3CCCC(O)C3)CC2)c2cnn(C)c2n1 (stereo not given),-1.228
17,COCCNC(=O)c1cn(C(C)(C)C)c2ncccc12,84.66
18,C1CC(CN2CCc3c(nnn3CC3CC3)C2COCC2CC2)C1.O=C(O)C(F)(F)F (stereo not given),-20.7
19,O=C(O)C(F)(F)F.O=C(O)C(F)(F)F.O=C1CO[C@@H]2CN(Cc3nccs3)C[C@H]2N1Cc1ccncc1,-20.96
20,O=C(NC1CC1)[C@@H]1CCO[C@@H]2CCN(Cc3ccsc3)C[C@H]21.O=C(O)C(F)(F)F,-0.7242
21,COCC(=O)N(C)Cc1nc(N2CCCC2)ncc1-c1ccncc1.Cl,-16.19
